Source: PubChem
Sampled rows, rich in hits. Any-hit rate of the full collection: about 6.9%.
BAZ2B block: blocks human BAZ2B. Potency, µM (highest dose often 114 µM), inactives show at the top dose activity change, negative = inhibition, actives largely listed as inhibitors. AlphaScreen BAZ2B-H3K14Ac peptide displacement. actives 4.4% (n = 360,000). AID 504333. Q9UIF8; further: on the % scale 0 is the no-effect control and ±100 the full control effect; nearly all actives have a fitted effect of over 60% in size
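Compounds, titrated to a top concentration of 110 uM, were incubated 30 min at room temperature with preformed BAZ2B/acetyl-K14 H3 peptide complex (50 nM each). Proximity signal was measured by AlphaScreen after 20 min with beads.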
L3MBTL1 block: L3MBTL1 (human) inhibition; Q9Y468; AlphaScreen L3MBTL1–H3K9me1 peptide binding; Potency, µM (highest dose often 57.1 µM), inactives show top-dose activity, negative = inhibition, hits mostly inhibitors; actives 0.66% (n = 230,000); further: on the % scale 0 is the no-effect control and ±100 the full control effect; nearly all actives have a fitted effect of over 60% in size
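AlphaScreen proximity signal between nickel-chelate acceptor and streptavidin donor beads (final 10 ug/mL) reports binding of 50 nM L3MBTL1 to 75 nM biotin-H3 K9me1 peptide; complex incubated with compounds 30 min at room temperature; cefsulodin titration as control.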
JMJD2A Tudor inh: inhibitors of human JMJD2A Tudor domain | O75164 | Potency, µM (doses to about 114 µM), inactives show at the highest dose activity change, negative = inhibition, hits mostly inhibitors | AlphaScreen JMJD2A-Tudor / H3K4me3 peptide binding | AID 504339 | actives 4.4% (n = 390,000); further: on the % scale 0 is the no-effect control and ±100 the full control effect; nearly all actives have a fitted effect of over 50% in size
HP1b binding inh: HP1-beta chromodomain-methylated histone interaction inhibition; actives 0.56% (n = 390,000); Potency, µM (top dose mostly 114 µM), for inactives: at the top dose activity change, negative = inhibition, most hits filed as inhibitors; P83916; AID 540317; AlphaScreen HP1-beta / biotin-H3K9me3 peptide binding; further: nearly all actives have a fitted effect of over 70% in size
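Compound inhibition of the preformed complex between 50 nM HP1-beta and 50 nM biotinylated H3K9me3 peptide was read by AlphaScreen. Buffer was PBS pH 7.4 with 0.01% Tween-20. Incubations ran 30 min at room temperature, with 10 ug/mL donor/acceptor beads.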
VDR inh: blocks the human vitamin D receptor | P11473 | VDR-SRC2-3 peptide fluorescence polarization, 2 h | Potency, µM, for inactives: max response, negative = inhibition, actives largely listed as inhibitors | actives 0.93% (n = 400,000) | AID 504847; further: on the % scale 0 is the no-effect control and ±100 the full control effect
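After 23 nl compound addition and a short centrifugation, plates sat for 2 hours at ambient temperature; polarization of fluorescence then indicated loss of VDR binding to peptide SRC2-3.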
PLK1 PBD inh: blocks phosphopeptide binding to human PLK1 polo-box domain; Potency, µM, without a hit: max response, negative = inhibition, usual class: inhibitors; actives 2.8% (n = 360,000); P53350; Plk1 PBD binding of FITC phosphopeptide, fluorescence polarization; further: series mostly up to about 57 µM; on the % scale 0 is the no-effect control and ±100 the full control effect; nearly all actives have a fitted effect of over 65% in size
Target sequence (P53350 whole entry, looked up, the tested form may be a part): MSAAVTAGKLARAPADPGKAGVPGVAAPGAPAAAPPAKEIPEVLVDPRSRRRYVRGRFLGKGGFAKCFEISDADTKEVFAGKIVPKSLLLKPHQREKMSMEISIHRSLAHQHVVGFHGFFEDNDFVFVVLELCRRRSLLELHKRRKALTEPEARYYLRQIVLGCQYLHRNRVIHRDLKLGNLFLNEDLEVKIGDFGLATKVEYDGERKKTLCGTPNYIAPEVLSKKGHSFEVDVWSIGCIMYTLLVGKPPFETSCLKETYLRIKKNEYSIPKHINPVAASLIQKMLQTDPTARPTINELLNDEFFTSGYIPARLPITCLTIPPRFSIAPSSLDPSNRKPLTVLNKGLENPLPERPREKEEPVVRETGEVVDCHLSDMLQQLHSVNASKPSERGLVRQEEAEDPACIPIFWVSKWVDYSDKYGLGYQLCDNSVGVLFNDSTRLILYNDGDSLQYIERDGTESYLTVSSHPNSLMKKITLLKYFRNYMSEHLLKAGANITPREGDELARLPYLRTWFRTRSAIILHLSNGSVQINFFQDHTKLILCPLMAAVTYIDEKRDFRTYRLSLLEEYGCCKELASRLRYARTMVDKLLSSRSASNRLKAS
* marks the source's active call; other numbers are inactive results; ? = inconclusive; nt = no result shown; [ ] = another dose, or the depositor's remark. The call rests on the fitted dose curve; in most records, active means well fitted curve in the direction sought with a large enough effect; inconclusive means small, poorly fitted or top-dose-only effect, or another doubt; inactive means no such curve, though single readings can be large; an effect the other way counts as inactive or inconclusive. Potency means the concentration at half of the fitted maximal effect.

SMILES	BAZ2B block	L3MBTL1 block	JMJD2A Tudor inh	HP1b binding inh	VDR inh	PLK1 PBD inh
CCN(/C(N)=N/c1nc(C)cc(C)n1)c1ccccc1	-3.4%	6.4%	-26.5%	28.4%	?	26.7µM*
Cc1n(CC(O)COCc2ccccc2)c2ccccc2[n+]1C (centres undefined)	56.2µM*	4.6%	-8.2%	23.5%	-9.8%	-4.0%
COc1ccc(NC(=O)CCc2nc3c(C)nn(-c4ccc(C)cc4)c3n(C)c2=O)c(OC)c1	-12.2%	nt	-3.6%	22.2%	13.5%	nt
CCOC(=O)c1c(NC(=O)COc2ncnc3ccccc23)sc(C)c1C	4.2%	3.0%	-17.2%	24.4%	20.5%	-6.2%
CCOc1ccc(/C=C/C(=O)Nc2ccc3[nH]c(=O)[nH]c3c2)cc1	-23.9%	-16.9%	-33.1%	16.1%	-8.2%	4.5%
O=c1cnc2cncnc2n1Cc1ccccc1Cl	nt	nt	nt	nt	39.8µM*	nt
Cc1c(N2C(=O)/C(=C\c3ccc(N(C)C)cc3)N(C)C2=S)c(=O)n(-c2ccccc2)n1C	44.7µM*	-15.2%	?	?	-13.6%	55.7%
CCOC(=O)C1CCN(C(=O)CC(C)c2ccccc2)CC1 (centres undefined)	-24.4%	nt	28.2µM*	?	?	23.8µM*
CCn1c(=O)c(=O)n(CC)c2cc(N3CCCCC3)c(NC(=O)c3ccccc3OC)cc21	-0.6%	nt	-0.7%	37.4%	5.8%	nt
Cc1cccc(OCC(=O)N2CCC(N3CCCCCC3)CC2)c1	?	0.1%	3.16µM*	?	-1.1%	-9.8%
CCc1c(-c2ccccc2)nc2sc3c(c2c1N)CCCC3	-29.5%	-9.3%	-21.6%	10.3%	0.0%	-3.9%
O=C(Nc1nc2ccc(S(=O)(=O)N3CCCC3)cc2s1)c1cccc(F)c1	-2.7%	nt	-11.4%	26.9%[57 µM]	5.4%	nt
COc1ccccc1NC(=O)c1sc2nc3c(c(C(F)(F)F)c2c1N)CN(C(C)=O)CC3	-32.0%	nt	-29.9%	21.7%	-11.9%	nt
COC(=O)n1c(SC)nc2ccccc21	23.4%	50.4%	4.1%[11.4 µM]	-6.0%	-5.6%	26.7µM*
CC(=O)c1ccc(S(=O)(=O)Nc2cccc(-n3cnnn3)c2)cc1	50.1µM*	nt	?	4.8%	-3.8%	?
S=C(NCc1ccncc1)Nc1ccc(Br)cc1Cl	-8.1%	nt	-14.1%	48.5%	5.7%	-9.8%
CC(C)(C)N1NC2(CCCCC2)NC1=S	?	0.2%	17.8µM*	3.0%	2.2%	?
Cc1ccc(N2CCN(C(=O)c3cccs3)CC2)cc1C	50.1µM*	1.2%[2.29 µM]	-31.3%	5.0%	8.8%	-15.8%
CC1(C)CC2C1CCC1(C)OC1CCC2(C)O (centres undefined)	nt	nt	nt	nt	5.1%	nt
CC(=O)c1cccc(-n2c(CCC(=O)O)ccc2-c2cccs2)c1	50.1µM*	-8.7%	56.2µM*	?	-23.1%	-25.8%
COc1ccc(N=C2C(=Nc3ccc(OC)cc3)N(c3ccc(N(C)C)cc3)C(=S)N2c2ccc(OC)cc2)cc1	1.58µM*	nt	2.24µM*	?	0.6%	-0.6%
N#Cc1ccc(C(=O)NCC(=O)OC(C(=O)Nc2cc(C(F)(F)F)ccc2Cl)c2ccccc2)cc1 (centres undefined)	nt	nt	-23.3%	nt	nt	nt
CN1CCN(C(CNC(=O)c2c(F)cccc2F)c2ccc3c(c2)OCO3)CC1 (centres undefined)	-1.6%	nt	-10.3%	18.0%[57 µM]	-14.1%	nt
CCCC1=C(C(=O)OCC)C(c2cccs2)C(C#N)=C(N)O1 (centres undefined)	-8.9%	nt	-11.8%	47.7%	?	-14.0%
CCc1ccc(CNC(=O)c2cc3c(=O)n(Cc4cccs4)ccc3nc2C)cc1	-4.0%	nt	-6.7%	40.4%	3.6%	nt
CCOC(=O)c1ccc(NC(=O)C2CCN(C(=O)c3ccc(OC)c(OC)c3)CC2)cc1	4.8%	8.9%	-9.8%	14.4%	12.2%	-9.3%
